Laboratory results published in article PMC7862700, “An all-to-all approach to the identification of sequence-specific readers for epigenetic DNA modifications on cytosine”.

Key:
Experiment in all cases: DAPPL (digital affinity profiling via proximity ligation, sequencing); 10 mM Tris-HCl pH 7.5, 50 mM NaCl, 1 mM DTT, 4% glycerol, room temperature, 30 min; GST-TFs on glutathione beads, 16-mer random dsDNA library, 0.1% formaldehyde crosslink after washing; high values mean tight binding
FLI1 = biological target: T1, FLI1 (Homo sapiens, UniProt Q01543 1-452); settings: protein: recombinant; tags: N-terminal GST; dsDNA, one strand shown
T1 sequence: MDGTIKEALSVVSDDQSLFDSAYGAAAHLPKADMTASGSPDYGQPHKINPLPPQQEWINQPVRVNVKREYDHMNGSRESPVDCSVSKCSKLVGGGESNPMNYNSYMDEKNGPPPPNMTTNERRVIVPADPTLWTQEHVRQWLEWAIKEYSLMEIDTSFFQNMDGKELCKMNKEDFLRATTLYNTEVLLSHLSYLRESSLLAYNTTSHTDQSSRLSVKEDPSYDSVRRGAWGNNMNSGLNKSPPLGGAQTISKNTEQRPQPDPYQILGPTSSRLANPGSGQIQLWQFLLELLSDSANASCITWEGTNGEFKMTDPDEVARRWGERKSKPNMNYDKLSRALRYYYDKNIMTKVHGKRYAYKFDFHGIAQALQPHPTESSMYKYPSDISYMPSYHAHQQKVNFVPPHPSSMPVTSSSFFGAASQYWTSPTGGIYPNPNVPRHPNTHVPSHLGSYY
Procedure, shortened: (§1)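 After expression in yeast as GST fusions, human transcription factors were bound to glutathione beads, DNA-barcoded and mixed with a tag-only sample. The pools were incubated with 200 nmole of a 16-mer random double-stranded DNA library in Tris/NaCl/DTT/glycerol buffer (30 min, room temperature), washed and crosslinked with 0.1% formaldehyde. Proximity ligation with BsaI/T4 ligase ran for 1 h at 37 °C, before PCR amplification and sequencing on an Illumina NextSeq500. Binding signal is a hexamer's read frequency for a factor divided by its frequency for the tag-only sample.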

ELK1 = biological target: T2, ELK1 (Homo sapiens, UniProt P19419 1-428); settings: protein: recombinant; tags: N-terminal GST; dsDNA, one strand shown
T2 sequence: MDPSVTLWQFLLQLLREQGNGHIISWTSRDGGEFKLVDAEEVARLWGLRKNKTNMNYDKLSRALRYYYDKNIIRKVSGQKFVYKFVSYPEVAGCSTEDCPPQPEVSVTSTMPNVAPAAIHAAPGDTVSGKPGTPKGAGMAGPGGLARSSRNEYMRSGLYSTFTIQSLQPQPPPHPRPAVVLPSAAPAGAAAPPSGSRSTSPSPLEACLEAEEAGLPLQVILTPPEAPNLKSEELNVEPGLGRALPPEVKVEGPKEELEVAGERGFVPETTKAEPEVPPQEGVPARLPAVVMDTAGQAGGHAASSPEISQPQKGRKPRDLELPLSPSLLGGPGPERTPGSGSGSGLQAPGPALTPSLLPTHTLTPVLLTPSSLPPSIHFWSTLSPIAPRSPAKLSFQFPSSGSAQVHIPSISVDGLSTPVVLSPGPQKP
Procedure, shortened: as §1

GABPA = biological target: T3, GABPA (Homo sapiens, UniProt Q06546 1-454); settings: protein: recombinant; tags: N-terminal GST; dsDNA, one strand shown
T3 sequence: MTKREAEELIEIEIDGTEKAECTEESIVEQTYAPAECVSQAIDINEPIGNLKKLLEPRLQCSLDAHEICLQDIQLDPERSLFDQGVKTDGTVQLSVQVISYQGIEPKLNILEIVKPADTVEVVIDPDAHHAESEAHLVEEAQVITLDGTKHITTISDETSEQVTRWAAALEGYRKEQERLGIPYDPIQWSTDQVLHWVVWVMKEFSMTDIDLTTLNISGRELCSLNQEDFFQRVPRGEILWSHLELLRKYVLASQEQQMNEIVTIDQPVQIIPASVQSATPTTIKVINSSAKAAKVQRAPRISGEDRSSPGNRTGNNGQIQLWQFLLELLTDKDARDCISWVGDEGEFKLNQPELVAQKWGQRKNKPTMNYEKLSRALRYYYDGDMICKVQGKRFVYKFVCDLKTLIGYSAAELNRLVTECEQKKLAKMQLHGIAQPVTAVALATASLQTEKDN
Procedure, shortened: as §1

ERG = biological target: T4, ERG (Homo sapiens, UniProt P11308 1-479); settings: protein: recombinant; tags: N-terminal GST; dsDNA, one strand shown
T4 sequence: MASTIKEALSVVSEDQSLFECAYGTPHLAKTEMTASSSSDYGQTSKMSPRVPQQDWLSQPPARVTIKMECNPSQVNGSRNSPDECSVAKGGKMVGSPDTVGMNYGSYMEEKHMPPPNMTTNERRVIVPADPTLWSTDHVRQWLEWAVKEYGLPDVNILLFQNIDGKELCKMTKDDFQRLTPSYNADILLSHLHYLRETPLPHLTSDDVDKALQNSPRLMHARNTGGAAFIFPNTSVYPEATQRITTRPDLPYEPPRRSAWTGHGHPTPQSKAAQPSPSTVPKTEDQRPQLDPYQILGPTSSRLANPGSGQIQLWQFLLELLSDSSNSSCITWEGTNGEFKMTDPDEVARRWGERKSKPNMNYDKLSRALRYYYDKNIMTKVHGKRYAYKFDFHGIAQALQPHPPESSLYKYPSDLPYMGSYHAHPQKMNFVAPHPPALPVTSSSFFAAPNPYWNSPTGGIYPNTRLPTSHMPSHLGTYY
Procedure, shortened: as §1

ELF1 = ELF1 (Homo sapiens, UniProt P32519 1-619); settings: protein: recombinant; tags: N-terminal GST; dsDNA, one strand shown
Procedure, shortened: as §1

EHF = biological target: T5, EHF (Homo sapiens, UniProt Q9NZC4 1-300); settings: protein: recombinant; tags: N-terminal GST; dsDNA, one strand shown
T5 sequence: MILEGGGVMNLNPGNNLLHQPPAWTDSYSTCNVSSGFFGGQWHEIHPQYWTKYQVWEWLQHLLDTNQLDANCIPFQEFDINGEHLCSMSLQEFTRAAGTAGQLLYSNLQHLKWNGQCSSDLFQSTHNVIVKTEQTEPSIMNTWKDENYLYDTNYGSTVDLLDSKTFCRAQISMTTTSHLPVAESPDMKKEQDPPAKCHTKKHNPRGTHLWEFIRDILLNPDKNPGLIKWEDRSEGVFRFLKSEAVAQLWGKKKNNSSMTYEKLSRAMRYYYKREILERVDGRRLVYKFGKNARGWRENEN
Procedure, shortened: as §1

SPI1 = SPI1 (Homo sapiens, UniProt P17947 1-270); settings: protein: recombinant; tags: N-terminal GST; dsDNA, one strand shown
Procedure, shortened: as §1

SPIB = SPIB (Homo sapiens, UniProt Q01892 1-262); settings: protein: recombinant; tags: N-terminal GST; dsDNA, one strand shown
Procedure, shortened: as §1

ELK3 = biological target: T6, ELK3 (Homo sapiens, UniProt P41970 1-407); settings: protein: recombinant; tags: N-terminal GST; dsDNA, one strand shown
T6 sequence: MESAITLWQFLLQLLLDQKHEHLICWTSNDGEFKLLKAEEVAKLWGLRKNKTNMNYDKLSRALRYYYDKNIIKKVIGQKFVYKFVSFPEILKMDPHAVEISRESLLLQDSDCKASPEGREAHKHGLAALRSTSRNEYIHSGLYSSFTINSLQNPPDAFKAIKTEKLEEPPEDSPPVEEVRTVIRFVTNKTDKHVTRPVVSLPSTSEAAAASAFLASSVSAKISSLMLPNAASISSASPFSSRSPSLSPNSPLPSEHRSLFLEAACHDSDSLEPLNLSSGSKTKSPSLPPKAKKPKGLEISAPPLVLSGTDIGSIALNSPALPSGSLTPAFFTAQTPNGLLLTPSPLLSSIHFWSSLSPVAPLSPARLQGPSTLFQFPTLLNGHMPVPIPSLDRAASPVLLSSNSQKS
Procedure, shortened: as §1

FEV = biological target: T7, FEV (Homo sapiens, UniProt Q99581 1-238); settings: protein: recombinant; tags: N-terminal GST; dsDNA, one strand shown
T7 sequence: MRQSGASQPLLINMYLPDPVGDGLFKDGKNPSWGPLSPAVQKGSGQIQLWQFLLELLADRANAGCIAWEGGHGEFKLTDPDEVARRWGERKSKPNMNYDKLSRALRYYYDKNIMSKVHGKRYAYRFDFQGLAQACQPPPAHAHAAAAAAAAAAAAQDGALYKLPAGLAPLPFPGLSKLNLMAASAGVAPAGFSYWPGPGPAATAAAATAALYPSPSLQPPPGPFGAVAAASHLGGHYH
Procedure, shortened: as §1

ETV5 = ETV5 (Homo sapiens, UniProt P41161 1-510); settings: protein: recombinant; tags: N-terminal GST; dsDNA, one strand shown
Procedure, shortened: as §1

HSF1 = HSF1 (Homo sapiens, UniProt Q00613 1-529); settings: protein: recombinant; tags: N-terminal GST; chain copies: 3; dsDNA, one strand shown
Procedure, shortened: as §1

SPIC = biological target: T8, SPIC (Homo sapiens, UniProt Q8N5J4 1-248); settings: protein: recombinant; tags: N-terminal GST; dsDNA, one strand shown
T8 sequence: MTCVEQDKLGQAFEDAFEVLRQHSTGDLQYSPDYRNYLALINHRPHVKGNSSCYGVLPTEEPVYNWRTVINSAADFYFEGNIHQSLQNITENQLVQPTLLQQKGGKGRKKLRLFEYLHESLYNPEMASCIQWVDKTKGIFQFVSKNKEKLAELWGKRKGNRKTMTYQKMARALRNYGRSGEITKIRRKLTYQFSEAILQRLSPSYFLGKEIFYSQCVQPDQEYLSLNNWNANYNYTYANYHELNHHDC
Procedure, shortened: as §1

ELF4 = ELF4 (Homo sapiens, UniProt Q99607 1-663); settings: protein: recombinant; tags: N-terminal GST; dsDNA, one strand shown
Procedure, shortened: as §1

ELK4 = biological target: T9, ELK4 (Homo sapiens, UniProt P28324-2 1-405); settings: protein: recombinant; tags: N-terminal GST; dsDNA, one strand shown
T9 sequence: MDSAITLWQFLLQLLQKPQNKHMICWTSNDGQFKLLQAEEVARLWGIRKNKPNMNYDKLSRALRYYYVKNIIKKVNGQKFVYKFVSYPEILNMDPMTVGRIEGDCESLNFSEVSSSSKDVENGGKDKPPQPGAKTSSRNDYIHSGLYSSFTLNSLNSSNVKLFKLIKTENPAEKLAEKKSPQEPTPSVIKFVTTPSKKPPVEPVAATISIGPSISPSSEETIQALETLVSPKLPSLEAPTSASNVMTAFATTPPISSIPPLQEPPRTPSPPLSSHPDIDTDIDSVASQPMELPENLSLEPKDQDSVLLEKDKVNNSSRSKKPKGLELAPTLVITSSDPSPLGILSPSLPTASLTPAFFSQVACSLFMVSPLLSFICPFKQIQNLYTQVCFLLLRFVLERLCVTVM
Procedure, shortened: as §1

ETV2 = biological target: T10, ETV2 (Homo sapiens, UniProt O00321 1-342); settings: protein: recombinant; tags: N-terminal GST; dsDNA, one strand shown
T10 sequence: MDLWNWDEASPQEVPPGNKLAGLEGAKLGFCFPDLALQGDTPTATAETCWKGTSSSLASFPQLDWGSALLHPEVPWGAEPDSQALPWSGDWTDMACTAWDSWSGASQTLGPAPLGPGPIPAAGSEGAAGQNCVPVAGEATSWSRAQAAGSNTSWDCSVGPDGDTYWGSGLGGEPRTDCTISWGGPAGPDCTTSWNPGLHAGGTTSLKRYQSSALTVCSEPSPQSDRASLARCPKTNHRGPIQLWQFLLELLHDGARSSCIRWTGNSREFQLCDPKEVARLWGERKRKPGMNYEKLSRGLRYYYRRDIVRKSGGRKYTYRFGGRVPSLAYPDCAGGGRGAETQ
Procedure, shortened: as §1

ELF3 = biological target: T11, ELF3 (Homo sapiens, UniProt P78545 1-371); settings: protein: recombinant; tags: N-terminal GST; dsDNA, one strand shown
T11 sequence: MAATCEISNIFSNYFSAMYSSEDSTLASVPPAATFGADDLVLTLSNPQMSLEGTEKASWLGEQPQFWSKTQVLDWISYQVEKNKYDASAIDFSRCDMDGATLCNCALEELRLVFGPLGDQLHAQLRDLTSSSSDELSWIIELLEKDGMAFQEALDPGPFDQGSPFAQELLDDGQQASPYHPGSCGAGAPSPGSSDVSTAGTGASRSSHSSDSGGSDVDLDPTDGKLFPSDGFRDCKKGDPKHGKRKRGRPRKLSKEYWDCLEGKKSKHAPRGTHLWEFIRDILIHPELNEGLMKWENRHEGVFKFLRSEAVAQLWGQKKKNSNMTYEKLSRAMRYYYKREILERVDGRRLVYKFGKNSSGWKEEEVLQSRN
Procedure, shortened: as §1

CRX = CRX (Homo sapiens, UniProt O43186 1-299); settings: protein: recombinant; tags: N-terminal GST; dsDNA, one strand shown
Procedure, shortened: as §1

ETV1 = ETV1 (Homo sapiens, UniProt P50549 1-477); settings: protein: recombinant; tags: N-terminal GST; dsDNA, one strand shown
Procedure, shortened: as §1

CRX, sequence (O43186 whole entry): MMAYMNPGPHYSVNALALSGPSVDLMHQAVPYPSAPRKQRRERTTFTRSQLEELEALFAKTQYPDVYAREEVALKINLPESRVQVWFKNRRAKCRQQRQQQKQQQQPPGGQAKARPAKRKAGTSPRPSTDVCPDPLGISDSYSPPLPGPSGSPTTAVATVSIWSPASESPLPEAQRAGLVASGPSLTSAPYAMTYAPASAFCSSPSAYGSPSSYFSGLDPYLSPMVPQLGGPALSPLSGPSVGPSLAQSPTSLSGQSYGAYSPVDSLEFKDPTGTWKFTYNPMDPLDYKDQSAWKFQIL
ETV5, sequence (P41161 whole entry): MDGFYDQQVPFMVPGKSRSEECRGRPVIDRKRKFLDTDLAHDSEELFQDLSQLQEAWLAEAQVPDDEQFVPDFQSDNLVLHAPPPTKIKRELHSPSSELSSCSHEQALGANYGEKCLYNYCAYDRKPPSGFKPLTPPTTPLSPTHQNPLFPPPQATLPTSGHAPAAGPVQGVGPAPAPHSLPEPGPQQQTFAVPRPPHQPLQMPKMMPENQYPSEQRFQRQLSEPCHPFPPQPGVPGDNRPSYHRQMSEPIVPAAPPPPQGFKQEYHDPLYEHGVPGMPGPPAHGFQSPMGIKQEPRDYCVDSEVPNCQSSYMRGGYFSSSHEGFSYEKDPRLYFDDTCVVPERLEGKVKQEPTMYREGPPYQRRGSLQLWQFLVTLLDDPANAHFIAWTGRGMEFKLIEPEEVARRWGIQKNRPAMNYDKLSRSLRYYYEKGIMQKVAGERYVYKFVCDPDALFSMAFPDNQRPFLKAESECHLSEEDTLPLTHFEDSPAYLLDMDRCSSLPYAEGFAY
ELF4, sequence (Q99607 whole entry): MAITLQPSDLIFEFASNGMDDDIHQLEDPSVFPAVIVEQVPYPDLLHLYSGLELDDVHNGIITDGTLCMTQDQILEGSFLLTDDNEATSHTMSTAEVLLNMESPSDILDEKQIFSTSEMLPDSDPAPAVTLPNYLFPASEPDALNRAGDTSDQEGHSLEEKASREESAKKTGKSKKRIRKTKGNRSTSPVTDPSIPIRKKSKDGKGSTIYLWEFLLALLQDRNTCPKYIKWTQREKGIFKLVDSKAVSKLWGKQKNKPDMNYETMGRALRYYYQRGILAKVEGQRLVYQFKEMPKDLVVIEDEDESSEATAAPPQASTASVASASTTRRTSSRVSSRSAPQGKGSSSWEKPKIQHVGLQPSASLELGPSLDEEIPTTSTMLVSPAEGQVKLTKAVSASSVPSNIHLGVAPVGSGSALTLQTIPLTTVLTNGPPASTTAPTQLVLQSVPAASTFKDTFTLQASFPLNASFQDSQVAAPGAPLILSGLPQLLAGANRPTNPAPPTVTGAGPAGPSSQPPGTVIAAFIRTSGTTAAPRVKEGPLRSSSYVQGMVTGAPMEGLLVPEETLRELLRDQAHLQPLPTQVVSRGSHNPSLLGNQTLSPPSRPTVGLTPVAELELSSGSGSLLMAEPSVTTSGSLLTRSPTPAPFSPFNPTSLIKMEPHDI
ETV1, sequence (P50549 whole entry): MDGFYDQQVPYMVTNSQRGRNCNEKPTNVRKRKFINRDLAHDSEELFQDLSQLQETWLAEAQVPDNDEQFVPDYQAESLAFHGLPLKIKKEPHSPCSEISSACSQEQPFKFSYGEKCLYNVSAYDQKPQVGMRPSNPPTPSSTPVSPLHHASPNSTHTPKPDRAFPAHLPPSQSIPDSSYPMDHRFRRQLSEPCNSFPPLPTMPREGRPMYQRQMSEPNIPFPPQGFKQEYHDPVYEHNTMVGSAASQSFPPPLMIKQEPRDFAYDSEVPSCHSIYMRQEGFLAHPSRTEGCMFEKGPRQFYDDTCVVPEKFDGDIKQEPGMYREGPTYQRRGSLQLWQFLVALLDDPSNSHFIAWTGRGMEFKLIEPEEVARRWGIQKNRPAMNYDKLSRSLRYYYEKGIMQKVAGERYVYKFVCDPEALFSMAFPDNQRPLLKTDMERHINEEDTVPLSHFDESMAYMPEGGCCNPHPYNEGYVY
ELF1, sequence (P32519 whole entry): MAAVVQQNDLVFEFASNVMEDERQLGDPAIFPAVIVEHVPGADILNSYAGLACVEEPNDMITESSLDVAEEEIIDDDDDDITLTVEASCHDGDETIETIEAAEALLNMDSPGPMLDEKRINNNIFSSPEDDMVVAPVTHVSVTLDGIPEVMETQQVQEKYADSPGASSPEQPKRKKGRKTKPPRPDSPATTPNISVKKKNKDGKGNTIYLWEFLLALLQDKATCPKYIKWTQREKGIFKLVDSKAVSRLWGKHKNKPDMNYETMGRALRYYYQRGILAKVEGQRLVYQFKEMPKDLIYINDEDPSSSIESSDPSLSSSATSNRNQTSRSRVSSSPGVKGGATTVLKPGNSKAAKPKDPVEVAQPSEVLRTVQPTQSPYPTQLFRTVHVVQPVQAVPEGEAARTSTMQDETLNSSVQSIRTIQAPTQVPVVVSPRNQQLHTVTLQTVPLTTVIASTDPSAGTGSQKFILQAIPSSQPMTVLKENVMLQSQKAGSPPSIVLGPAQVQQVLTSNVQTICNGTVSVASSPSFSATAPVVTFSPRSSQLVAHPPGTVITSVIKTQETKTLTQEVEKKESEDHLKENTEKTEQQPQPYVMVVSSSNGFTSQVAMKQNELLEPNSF
SPIB, sequence (Q01892 whole entry): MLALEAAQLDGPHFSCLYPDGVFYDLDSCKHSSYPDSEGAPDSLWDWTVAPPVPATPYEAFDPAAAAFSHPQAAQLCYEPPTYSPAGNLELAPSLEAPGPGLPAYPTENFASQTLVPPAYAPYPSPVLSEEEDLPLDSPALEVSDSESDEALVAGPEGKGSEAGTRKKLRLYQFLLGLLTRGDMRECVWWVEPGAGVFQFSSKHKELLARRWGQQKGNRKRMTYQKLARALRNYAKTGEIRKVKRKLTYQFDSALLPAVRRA
HSF1, sequence (Q00613 whole entry): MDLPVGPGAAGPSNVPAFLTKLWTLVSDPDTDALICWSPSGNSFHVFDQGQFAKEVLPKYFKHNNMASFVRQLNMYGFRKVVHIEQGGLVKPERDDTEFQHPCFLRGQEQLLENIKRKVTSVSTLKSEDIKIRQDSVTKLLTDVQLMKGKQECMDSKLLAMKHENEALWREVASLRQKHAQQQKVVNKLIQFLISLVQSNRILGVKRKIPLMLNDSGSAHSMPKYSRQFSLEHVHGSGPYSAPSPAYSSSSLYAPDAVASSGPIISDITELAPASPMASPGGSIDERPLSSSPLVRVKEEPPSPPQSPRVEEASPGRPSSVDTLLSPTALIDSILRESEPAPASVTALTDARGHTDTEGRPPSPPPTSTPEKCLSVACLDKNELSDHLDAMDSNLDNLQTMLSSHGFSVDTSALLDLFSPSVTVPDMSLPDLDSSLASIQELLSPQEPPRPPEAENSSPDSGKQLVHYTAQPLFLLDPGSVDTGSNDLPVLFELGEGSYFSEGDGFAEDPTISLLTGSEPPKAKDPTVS

Q: Which results are given for ATCCCT?
A: binding signal (FLI1): 1.35 fold enrichment (6-mer frequency, TF over GST control); binding signal (ELK1): 1.28 fold enrichment (6-mer frequency, TF over GST control); binding signal (GABPA): 1.22 fold enrichment (6-mer frequency, TF over GST control); binding signal (ERG): 1.24 fold enrichment (6-mer frequency, TF over GST control); binding signal (ELF1): 1.31 fold enrichment (6-mer frequency, TF over GST control); binding signal (EHF): 1.22 fold enrichment (6-mer frequency, TF over GST control); binding signal (SPI1): 1.16 fold enrichment (6-mer frequency, TF over GST control); binding signal (SPIB): 1.27 fold enrichment (6-mer frequency, TF over GST control); binding signal (ELK3): 1.12 fold enrichment (6-mer frequency, TF over GST control); binding signal (FEV): 1.3 fold enrichment (6-mer frequency, TF over GST control); binding signal (ETV5): 1.3 fold enrichment (6-mer frequency, TF over GST control); binding signal (HSF1): 1.64 fold enrichment (6-mer frequency, TF over GST control); binding signal (SPIC): 1.27 fold enrichment (6-mer frequency, TF over GST control); binding signal (ELF4): 1.38 fold enrichment (6-mer frequency, TF over GST control); binding signal (ELK4): 1.33 fold enrichment (6-mer frequency, TF over GST control); binding signal (ETV2): 1.13 fold enrichment (6-mer frequency, TF over GST control); binding signal (ELF3): 1.22 fold enrichment (6-mer frequency, TF over GST control); binding signal (CRX): 2.17 fold enrichment (6-mer frequency, TF over GST control); binding signal (ETV1): 1.21 fold enrichment (6-mer frequency, TF over GST control)
